# Several values for one entry are separate records, joined by “and”; a condition that tells them apart may be missing. Equal entries are not always repeated. Inconclusive results are not listed. A call without a number means that no potency is given here. The source holds several records for some structures; these can differ, active in one and inactive in another. Activity calls are given as the source filed them. Unless noted, the call rests on the fitted dose curve; in most records, active means well fitted curve in the direction sought with a large enough effect in the repeat runs; inconclusive means weak or mixed curves; inactive means no such curve, though single readings can be large; an effect the other way counts as inactive or inconclusive.
# How the values were obtained:
# [1] = qHTS assay to identify small molecule agonists of the hypoxia (HIF-1) signaling pathway - cell viability counter screen (AID 1224844; calls by dose curve; further: nearly all actives have a fitted effect of over 50% in size; further: potency means the concentration at half of the fitted maximal effect)
# Outline: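 HRE-bla ME-180; 0.5% dFBS; cpd 17 h, 37C, 5% CO2; CellTiter-Glo lum., 30 min RT, post-FRET read, same wells.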
# [2] = qHTS assay to identify small molecule agonists of H2AX (AID 1224845; active means well fitted activation curve with a large enough effect in the signal ratio in the repeat runs, not every such curve was filed as active; the % refers to the signal ratio; further: potency means the concentration at half of the fitted maximal effect)
# Outline: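 Wild-type CHO-K1 cells, plated overnight, exposed 3hr at 37C to 15 concentrations (0.76% DMSO final). Lysed, then HTRF anti-pH2AX (S139) cryptate and anti-H2AX-d2 antibodies, 24 hr room temperature; 665/620 nm emission read.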
# [3] = qHTS assay to identify small molecule agonists of H2AX - cell viability counter screen (AID 1224847; calls by dose curve; further: nearly all actives have a fitted effect of over 30% in size; further: potency means the concentration at half of the fitted maximal effect; on activity change, negative = cytotoxicity: top concentration of the series differs between compounds)
# Outline: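 Cells plated first: CHO-K1, 1000 per well in 10% FBS medium, incubated overnight at 37C. Then 15-point compound titration added (final DMSO 0.76%) for 3 hr. Finally CellTiter-Glo added and luminescence read.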
# [4] = qHTS RealTime-Glo MT Cell Viability Assay in HepG2 cells - 24 hour (AID 1224867); further: nearly all actives have a fitted effect of over 50% in size; further: potency means the concentration at half of the fitted maximal effect
# Outline: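 HepG2 suspension premixed with RealTime-Glo reagents is plated at 600 cells per well and left 5 h at 37 C/5% CO2. Compounds in DMSO then go in, and bioluminescence reflecting viable cell number is recorded over 40 h.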
# [5] = qHTS RealTime-Glo MT Cell Viability Assay in HEK293 cells - 32 hour (AID 1224868); further: nearly all actives have a fitted effect of over 50% in size; further: potency means the concentration at half of the fitted maximal effect; on activity change, negative = cytotoxic: top concentration of the series differs between compounds
# Outline: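 Reads taken at 0, 8, 16, 24, 32 and 40 h from the same wells. HEK293 cells (600/well) carried RealTime-Glo reagents from seeding, with compound added after a 5 h settle at 37 C.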
# [6] = A CellTox Green Cytotoxicity Assay to monitor cytotoxicity in HEK293 cells - 0 hour (AID 1224869); further: nearly all actives have a fitted effect of over 50% in size; further: potency means the concentration at half of the fitted maximal effect
# Outline: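 Tox21 screen in HEK293: membrane-impermeant cyanine dye fluoresces on binding dead-cell DNA; compound pinned 5 h post-seeding, plates held at 37 C, signal read repeatedly through 40 h.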
# [7] = qHTS RealTime-Glo MT Cell Viability Assay in HepG2 cells - 40 hour (AID 1224870); further: nearly all actives have a fitted effect of over 50% in size; further: potency means the concentration at half of the fitted maximal effect
# Outline: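 HepG2 cells (600/well) mixed with RealTime-Glo MT reagent, settled 5 h at 37 C/5% CO2 before compound addition. Nonlytic NanoLuc luminescence from viable-cell prosubstrate reduction read repeatedly during 40 h treatment at 37 C.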
# [8] = qHTS assay to identify small molecule agonists of the hypoxia (HIF-1) signaling pathway (AID 1224846; active means well fitted activation curve with a large enough effect in the signal ratio in the repeat runs, not every such curve was filed as active; the % refers to the signal ratio)
# Outline: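 Reporter induction in HRE-bla ME-180 cells is taken as agonism: cells sit 5 hrs after plating, receive compounds or DMSO only, incubate 17 hrs at 37C under 5% CO2, and are loaded with CCF4-AM for beta-lactamase FRET measurement.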
# [9] = qHTS assay to identify small molecule antagonists of the estrogen related receptor (ERR) signaling pathway from Tox21 library (AID 1224848); further: nearly all actives have a fitted effect of over 50% in size; further: potency means the concentration at half of the fitted maximal effect
# Outline: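 Compounds dissolved in DMSO are pin-transferred onto ERR reporter cells (2,000 per well) that have settled for 6 h at 37 C. Plates then incubate 18 h at 37 C before ONE-Glo luciferase reagent and a luminescence read 30 min later.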
# [10] = qHTS assay to identify small molecule agonists of the estrogen related receptor (ERR) signaling pathway from Tox21 library (AID 1224849; calls by dose curve; further: nearly all actives have a fitted effect of over 15% in size); conditions: ERR reporter cell line, ONE-Glo luciferase, 18 h
# Outline: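 Tox21 compounds tested for ERR agonism in an NTP reporter cell line: 18 h treatment at 37 C, then ONE-Glo luminescence.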
Compound,Potency [1],Potency [2],Potency [3],Potency [4],Potency [5],Potency [6],Potency [7],outcome [8],"activity change, negative = cytotoxicity [4]","activity change, negative = cytotoxic [7]",Potency [9],"activity change, positive = activation ([10]; at 42.5 µM (top of the series))","activity change, positive = activation ([10]; at 92.4 µM (top of the series))","activity change, positive = activation ([10]; at 19 µM (top of the series))"
C[N+](C)(C)CCO,inactive,inactive,inactive,inactive,inactive,inactive,inactive,,,,,,,
O=[Se](O)O,inactive,inactive,inactive,,19.5 µM (active),inactive,21.9 µM (active),inactive,-0.447% [at 15.8 µM] (inactive),2.31% [at 15.8 µM] (inactive),,,,
C=CCCCCCCCCCC,inactive,inactive,inactive,inactive,inactive,inactive,inactive,inactive,,,,,,
C/C=C/C(=O)N(CC)c1ccccc1C,inactive,inactive,inactive,inactive,inactive,inactive,inactive,,,,inactive,9.15% (inactive),-2.58% (inactive),
O=S1(=O)CCCO1,inactive,inactive,inactive,inactive,inactive,inactive,inactive,inactive,,,,,,
Oc1ccc(C(c2ccc(O)cc2)C(Cl)(Cl)Cl)cc1,inactive,inactive,,inactive,,inactive,inactive,inactive,,,,,,
CN(Cc1cnc2nc(N)nc(N)c2n1)c1ccc(C(=O)N[C@@H](CCC(=O)O)C(=O)O)cc1,inactive,,636 nM (active) and 1.1 µM (active),inactive,110 nM (active) and 67.4 nM (active),inactive,inactive,,,,,,,
O=C(CCCN1CCC(O)(c2ccc(Cl)cc2)CC1)c1ccc(F)cc1,inactive,inactive,inactive,49 µM (active) and inactive,17.4 µM (active) and 8.49 µM (active),inactive,54.9 µM (active) and inactive,,,,,,,
COc1ccc2nc(N)sc2c1,inactive,inactive,inactive,inactive,inactive and 2.19 µM (active),inactive,inactive,inactive,,,,,,
Nc1cc([N+](=O)[O-])ccc1C(=O)O,inactive,inactive,inactive,inactive,inactive,inactive,inactive,inactive,,,,,,
C1CN(SSN2CCOCC2)CCO1,54.4 µM (active),,inactive,inactive,inactive,inactive,inactive,inactive,,,60.5 µM (active) and 61.1 µM (active),,-55.6% (inactive) and -54.1% (inactive),
CC(=O)Oc1c(C)c(C)c2c(c1C)CC[C@@](C)(CCC[C@H](C)CCC[C@H](C)CCCC(C)C)O2,,inactive,inactive,inactive,inactive,inactive,,inactive,,,inactive,0% (inactive),5.86% (inactive),
O=C1OC2(c3ccccc31)c1cc(I)c(O)c(I)c1Oc1c2cc(I)c(O)c1I,,51.1 µM (active),11.3 µM (active) and 28.7 µM (active) and 8.65 µM (active),39 µM (active) and 27.9 µM (active),49.1 µM (active) and inactive,15.5 µM (active) [middle of 4 runs],,inactive,,,inactive,-27.3% (inactive) and -18.3% (inactive) and -7.34% (inactive),-20.6% (inactive),
C[C@]12CC[C@@H]3c4ccc(O)cc4CC[C@H]3[C@@H]1CC[C@@H]2O,inactive,inactive,inactive,inactive,17.3 µM (active) and 21.9 µM (active),inactive,,,,,27.3 µM (active) and 34.4 µM (active),,-53.8% (inactive) and -42.2% (inactive),
CC(C)[N+](C)(CCOC(=O)C1c2ccccc2Oc2ccccc21)C(C)C,inactive,inactive,inactive,inactive,inactive,inactive,inactive,,,,,,,
CC1(C)OC(=O)NC1=O,inactive,inactive,inactive,inactive,inactive,inactive,inactive,,,,inactive,3.88% (inactive),4.19% (inactive),
NCCS(=O)(=O)O,inactive,inactive,inactive,inactive,inactive,inactive,inactive,,,,,,,
Nc1ccc2c(c1)C(=O)c1ccccc1C2=O,inactive,inactive,98.9 µM (active) and inactive,inactive,inactive,inactive,inactive,inactive,,,,,,
CC(=O)OC(C)C,inactive,inactive,inactive,inactive,inactive,inactive,inactive,inactive,,,,,,
CCCCCCCC/C=C\CCCCCCCC(=O)O,inactive,inactive,inactive,inactive,inactive,inactive,,,,,,,,
O=C(O)COCCN1CCN(C(c2ccccc2)c2ccc(Cl)cc2)CC1 (stereo not drawn),inactive,,inactive,inactive,inactive,inactive,inactive,,,,,,,
C1COCCN1,inactive,inactive,inactive,inactive,inactive,inactive,inactive,inactive,,,,,,
C=C[Si](OCCOC)(OCCOC)OCCOC,inactive,inactive,inactive,inactive,inactive,inactive,inactive,inactive,,,,,,
c1ccc2cc3ccccc3cc2c1,inactive,,inactive,inactive,inactive,inactive,,inactive,,,inactive,,6.4% (inactive) and 19.8% (active),
CN(C)/N=N/c1nc[nH]c1C(N)=O,inactive,inactive,inactive,inactive,inactive,inactive,,,,,69.6 µM (active),-23.2% (inactive),-35.6% (inactive),

Compound,Potency [1],Potency [2],Potency [3],Potency [4],Potency [5],Potency [6],Potency [7],outcome [8],"activity change, negative = cytotoxicity [4]","activity change, negative = cytotoxic [7]",Potency [9],"activity change, positive = activation ([10]; at 42.5 µM (top of the series))","activity change, positive = activation ([10]; at 92.4 µM (top of the series))","activity change, positive = activation ([10]; at 19 µM (top of the series))"
NCCN,inactive,inactive,inactive,inactive and 38.9 µM (active),inactive,inactive,inactive and 13.8 µM (active),inactive,,,,,,
Nc1ccc(O)c(N)c1,inactive,,56.3 µM (active) and 50.5 µM (active),inactive,inactive,inactive,inactive,inactive,,,inactive,,-9.18% (inactive) and -12% (inactive),
C=C[C@@]1(C)CC(=O)[C@]2(O)[C@@]3(C)[C@@H](O)CCC(C)(C)[C@@H]3[C@H](O)[C@H](OC(C)=O)[C@@]2(C)O1,38.9 µM (active),inactive,inactive,inactive,inactive,inactive,inactive,inactive,,,,,,
NC[C@H](O)c1ccc(O)c(O)c1,inactive,,inactive,inactive,inactive,inactive,,,,,,,,
CCCCCCCCCCCCO,inactive,inactive,inactive,inactive,inactive,inactive,inactive,inactive,,,,,,
C=C[C@H]1CN2CC[C@H]1C[C@H]2[C@H](O)c1ccnc2ccc(OC)cc12,inactive,inactive,inactive,inactive,inactive,inactive,inactive,,,,,,,
Nc1cc(Cl)c(N)c(Cl)c1,inactive,,inactive,inactive,inactive,inactive,,inactive,,,,,,
COc1ccc(C(=O)c2ccccc2O)c(O)c1,inactive,inactive,,inactive,inactive,inactive,,inactive,,,inactive,-1.96% (inactive),-27.1% (inactive),
CC(C)(Oc1ccc(Cl)cc1)C(=O)O,inactive,inactive,inactive,inactive,inactive,inactive,,,,,,,,
CC1(C)C(C=C(Cl)Cl)C1C(=O)OCc1cccc(Oc2ccccc2)c1 (stereo not drawn),inactive,inactive,inactive,inactive,inactive,inactive,inactive,inactive,,,,,,
C=C[C@H]1CN2CC[C@H]1C[C@@H]2[C@@H](O)c1ccnc2ccc(OC)cc12,,inactive,inactive,inactive,48.2 µM (active),inactive,inactive,,,,,,,
CCCN1C=CN(C)C1,,inactive,inactive,inactive,inactive,inactive,inactive,inactive,,,,,,
[O-]/[N+](=N\O)c1ccccc1,,inactive,inactive,inactive,inactive,inactive,inactive,inactive,,,inactive,,4.43% (inactive) and 12.7% (inactive),
CCCCCCOCCOCCO,,inactive,inactive,inactive,inactive,inactive,inactive,inactive,,,,,,
CC/C=C\C/C=C\C/C=C\CCCCCCCC(=O)O,,inactive,inactive,inactive,inactive,inactive,inactive,inactive,,,,,,
CN(C)C,,inactive,inactive,inactive,inactive,inactive,,inactive,,,,,,
CC(=O)Nc1ccc2c(c1)Cc1cc(NC(C)=O)ccc1-2,,inactive,inactive,inactive,inactive,inactive,inactive,inactive,,,,,,
COc1cc([C@H]2Oc3cc([C@H]4Oc5cc(O)cc(O)c5C(=O)[C@@H]4O)ccc3O[C@@H]2CO)ccc1O,,inactive,inactive,inactive,inactive,inactive and 15.1 µM (active),,inactive,,,inactive,4.78% (inactive),-26.2% (inactive),
FC(F)(F)C(Cl)Br (stereo not drawn),,inactive,inactive,inactive,inactive,inactive,inactive,inactive,,,inactive,6.22% (inactive),3.79% (inactive),
Nc1ccc(N)c(Cl)c1,,,,inactive,inactive,inactive and 38.9 µM (active),inactive,inactive,,,68.5 µM (active) and 54.5 µM (active),,-59.7% (inactive) and -39% (inactive),
COC(=O)C(C)Oc1ccc(Oc2ncc(C(F)(F)F)cc2Cl)cc1 (stereo not drawn),,inactive,inactive,inactive,inactive,inactive,inactive,inactive,,,39.1 µM (active),,-47.3% (inactive) and -26.9% (inactive),
CCCOCCO,,inactive,inactive,inactive,inactive,inactive,inactive,inactive,,,,,,
CC1(C)NC(=O)N(c2ccc([N+](=O)[O-])c(C(F)(F)F)c2)C1=O,,inactive,28.4 µM (active) and inactive,inactive,24.5 µM (active),inactive,,,,,17.2 µM (active) and 11.9 µM (active),-39.2% (inactive),-43.1% (inactive),
CNC[C@H](O)c1ccc(O)c(O)c1,,,inactive,inactive,inactive,inactive,inactive,,,,inactive,,-7.74% (inactive),16.5% (inactive)
